Common to all, as to test: DAPPL (digital affinity profiling via proximity ligation, sequencing); 10 mM Tris-HCl pH 7.5, 50 mM NaCl, 1 mM DTT, 4% glycerol, room temperature, 30 min; GST-TFs on glutathione beads, 16-mer random dsDNA library, 0.1% formaldehyde crosslink after washing; high values mean tight binding
For one assay, the target named is T1, FEV (Homo sapiens, UniProt Q99581 1-238).
T1 sequence: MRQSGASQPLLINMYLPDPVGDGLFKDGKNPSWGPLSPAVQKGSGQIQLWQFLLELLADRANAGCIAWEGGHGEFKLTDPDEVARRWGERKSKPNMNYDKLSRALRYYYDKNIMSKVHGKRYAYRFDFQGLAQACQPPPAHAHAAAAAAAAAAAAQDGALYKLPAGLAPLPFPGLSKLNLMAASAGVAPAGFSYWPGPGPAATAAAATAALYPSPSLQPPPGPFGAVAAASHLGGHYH
To be noted: protein: recombinant; tags: N-terminal GST; dsDNA, one strand shown. The essentials: (§1)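 Beads coated with glutathione captured GST-fused human transcription factors that had been expressed in yeast, and the factors were then given DNA barcodes and pooled with a tag-only sample. The pools were incubated with 200 nmole of a random double-stranded 16-mer DNA library in Tris/NaCl/DTT/glycerol buffer for 30 min at room temperature, washed, crosslinked with 0.1% formaldehyde and proximity-ligated with BsaI/T4 ligase at 37 °C for 1 h. PCR amplification and Illumina NextSeq500 sequencing came last. Binding signal is each hexamer's read frequency for a factor divided by its frequency for the tag-only sample.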

The target of the next assay is ETV5 (Homo sapiens, UniProt P41161 1-510). Particulars: protein: recombinant; tags: N-terminal GST; dsDNA, one strand shown. The essentials: as §1
The target in the next assay is HSF1 (Homo sapiens, UniProt Q00613 1-529). To be noted: protein: recombinant; tags: N-terminal GST; chain copies: 3; dsDNA, one strand shown. An outline of the steps:
as §1

Another assay addresses T2, SPIC (Homo sapiens, UniProt Q8N5J4 1-248).
T2 sequence: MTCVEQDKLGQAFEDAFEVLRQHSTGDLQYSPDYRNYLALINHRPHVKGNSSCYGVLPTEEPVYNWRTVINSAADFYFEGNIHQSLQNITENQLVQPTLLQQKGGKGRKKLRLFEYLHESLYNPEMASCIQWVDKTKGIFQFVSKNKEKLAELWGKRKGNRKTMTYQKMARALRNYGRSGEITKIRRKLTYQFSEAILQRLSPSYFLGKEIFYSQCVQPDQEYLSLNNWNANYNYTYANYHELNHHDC
Particulars: protein: recombinant; tags: N-terminal GST; dsDNA, one strand shown. The essentials: as §1

The next assay has as its target ELF4 (Homo sapiens, UniProt Q99607 1-663). Particulars: protein: recombinant; tags: N-terminal GST; dsDNA, one strand shown. An outline of the steps:
as §1

The next assay addresses T3, ELK4 (Homo sapiens, UniProt P28324-2 1-405).
T3 sequence: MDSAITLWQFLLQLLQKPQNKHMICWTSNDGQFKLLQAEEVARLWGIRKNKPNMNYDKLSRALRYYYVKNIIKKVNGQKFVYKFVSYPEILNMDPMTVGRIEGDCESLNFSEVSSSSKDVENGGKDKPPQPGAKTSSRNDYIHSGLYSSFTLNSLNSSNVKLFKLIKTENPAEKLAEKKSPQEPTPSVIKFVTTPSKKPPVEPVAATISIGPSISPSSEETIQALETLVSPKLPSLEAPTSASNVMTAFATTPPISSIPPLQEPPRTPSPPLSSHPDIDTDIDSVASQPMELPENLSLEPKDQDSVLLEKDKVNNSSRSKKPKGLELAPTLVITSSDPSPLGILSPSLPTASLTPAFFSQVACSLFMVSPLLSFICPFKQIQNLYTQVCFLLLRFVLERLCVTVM
To be noted: protein: recombinant; tags: N-terminal GST; dsDNA, one strand shown. The essentials:
as §1

The target of another assay is T4, ETV2 (Homo sapiens, UniProt O00321 1-342).
T4 sequence: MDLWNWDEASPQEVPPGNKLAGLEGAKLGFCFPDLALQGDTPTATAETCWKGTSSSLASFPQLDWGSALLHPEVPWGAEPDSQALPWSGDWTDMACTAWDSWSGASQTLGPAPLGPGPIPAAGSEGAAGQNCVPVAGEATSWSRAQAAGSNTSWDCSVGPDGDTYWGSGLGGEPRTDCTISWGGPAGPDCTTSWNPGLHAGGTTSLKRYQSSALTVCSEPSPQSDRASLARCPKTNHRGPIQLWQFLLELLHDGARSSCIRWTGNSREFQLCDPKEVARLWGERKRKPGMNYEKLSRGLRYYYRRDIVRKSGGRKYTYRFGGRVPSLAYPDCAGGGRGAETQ
Particulars: protein: recombinant; tags: N-terminal GST; dsDNA, one strand shown. An outline of the steps:
as §1

The target of a further assay is T5, ELF3 (Homo sapiens, UniProt P78545 1-371).
T5 sequence: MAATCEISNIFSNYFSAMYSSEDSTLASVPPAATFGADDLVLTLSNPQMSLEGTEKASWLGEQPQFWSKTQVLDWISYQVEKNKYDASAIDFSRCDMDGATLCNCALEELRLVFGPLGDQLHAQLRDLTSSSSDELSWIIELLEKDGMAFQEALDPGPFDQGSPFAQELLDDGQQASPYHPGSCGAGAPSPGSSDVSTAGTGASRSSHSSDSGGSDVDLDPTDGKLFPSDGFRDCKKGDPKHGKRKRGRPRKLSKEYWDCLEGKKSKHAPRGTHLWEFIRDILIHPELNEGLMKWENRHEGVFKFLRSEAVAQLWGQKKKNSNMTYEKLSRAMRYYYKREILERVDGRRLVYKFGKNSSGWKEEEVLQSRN
Particulars: protein: recombinant; tags: N-terminal GST; dsDNA, one strand shown. An outline of the steps:
as §1

A further assay concerns the target CRX (Homo sapiens, UniProt O43186 1-299). To be noted: protein: recombinant; tags: N-terminal GST; dsDNA, one strand shown. The essentials: as §1
In the next assay the target is ETV1 (Homo sapiens, UniProt P50549 1-477). Particulars: protein: recombinant; tags: N-terminal GST; dsDNA, one strand shown. An outline of the steps: as §1
Another assay concerns the target T6, ERF (Homo sapiens, UniProt P50548 1-548).
T6 sequence: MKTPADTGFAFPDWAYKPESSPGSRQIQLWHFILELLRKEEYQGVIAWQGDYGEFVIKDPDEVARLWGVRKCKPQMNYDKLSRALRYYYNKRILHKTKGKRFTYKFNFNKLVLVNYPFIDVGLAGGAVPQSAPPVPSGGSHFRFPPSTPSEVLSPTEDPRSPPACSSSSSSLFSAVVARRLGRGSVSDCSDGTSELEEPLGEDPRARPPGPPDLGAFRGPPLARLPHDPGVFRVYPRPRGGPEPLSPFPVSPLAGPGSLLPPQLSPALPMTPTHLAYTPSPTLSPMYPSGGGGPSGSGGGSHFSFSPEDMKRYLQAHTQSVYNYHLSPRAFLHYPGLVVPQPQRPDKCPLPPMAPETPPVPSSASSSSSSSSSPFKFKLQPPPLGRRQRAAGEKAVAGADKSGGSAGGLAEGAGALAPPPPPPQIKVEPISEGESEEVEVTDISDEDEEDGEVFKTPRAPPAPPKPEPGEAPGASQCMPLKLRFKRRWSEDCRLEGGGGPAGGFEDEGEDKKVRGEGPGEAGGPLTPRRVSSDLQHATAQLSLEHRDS
To be noted: protein: recombinant; tags: N-terminal GST; dsDNA, one strand shown. The essentials:
as §1

The target in another assay is T7, ETV3L (Homo sapiens, UniProt Q6ZN32 1-361).
T7 sequence: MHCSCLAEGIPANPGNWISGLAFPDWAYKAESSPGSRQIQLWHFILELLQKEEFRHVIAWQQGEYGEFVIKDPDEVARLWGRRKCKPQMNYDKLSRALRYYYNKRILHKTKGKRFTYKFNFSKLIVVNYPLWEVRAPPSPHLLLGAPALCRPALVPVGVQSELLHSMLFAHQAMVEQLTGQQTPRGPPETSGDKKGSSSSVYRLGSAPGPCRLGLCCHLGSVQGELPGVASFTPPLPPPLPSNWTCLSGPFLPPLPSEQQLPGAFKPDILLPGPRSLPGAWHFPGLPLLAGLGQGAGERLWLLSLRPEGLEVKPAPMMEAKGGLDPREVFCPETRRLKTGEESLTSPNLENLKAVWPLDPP
Particulars: protein: recombinant; tags: N-terminal GST; dsDNA, one strand shown. The essentials:
as §1

The target in another assay is T8, ETS2 (Homo sapiens, UniProt P15036 1-469).
T8 sequence: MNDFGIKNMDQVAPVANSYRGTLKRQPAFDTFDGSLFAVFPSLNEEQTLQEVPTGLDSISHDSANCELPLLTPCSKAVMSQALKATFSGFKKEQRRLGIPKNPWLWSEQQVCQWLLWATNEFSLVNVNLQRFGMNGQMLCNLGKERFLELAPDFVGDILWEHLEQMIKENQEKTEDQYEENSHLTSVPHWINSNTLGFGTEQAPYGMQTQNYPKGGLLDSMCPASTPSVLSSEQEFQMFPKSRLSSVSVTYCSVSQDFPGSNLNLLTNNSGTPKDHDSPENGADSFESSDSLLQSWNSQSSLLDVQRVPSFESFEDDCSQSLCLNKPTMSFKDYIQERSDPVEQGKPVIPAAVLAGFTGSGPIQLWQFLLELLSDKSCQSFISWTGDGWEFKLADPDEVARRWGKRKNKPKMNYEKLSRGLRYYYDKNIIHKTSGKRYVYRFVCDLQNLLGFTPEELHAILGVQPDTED
To be noted: protein: recombinant; tags: N-terminal GST; dsDNA, one strand shown. The essentials:
as §1

The target of another assay is T9, SPDEF (Homo sapiens, UniProt O95238 1-335).
T9 sequence: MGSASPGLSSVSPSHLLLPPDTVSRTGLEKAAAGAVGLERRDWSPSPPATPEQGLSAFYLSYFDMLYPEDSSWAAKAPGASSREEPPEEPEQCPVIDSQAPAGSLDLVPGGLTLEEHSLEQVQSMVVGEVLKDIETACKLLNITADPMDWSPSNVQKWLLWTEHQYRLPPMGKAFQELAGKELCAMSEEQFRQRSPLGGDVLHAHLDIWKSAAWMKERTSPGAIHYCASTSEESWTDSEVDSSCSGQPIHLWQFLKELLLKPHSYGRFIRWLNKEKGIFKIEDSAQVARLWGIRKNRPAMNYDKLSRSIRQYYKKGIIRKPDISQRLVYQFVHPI
Particulars: protein: recombinant; tags: N-terminal GST; dsDNA, one strand shown. The essentials: as §1

The target in the next assay is T10, ETV7 (Homo sapiens, UniProt Q9Y603 1-341).
T10 sequence: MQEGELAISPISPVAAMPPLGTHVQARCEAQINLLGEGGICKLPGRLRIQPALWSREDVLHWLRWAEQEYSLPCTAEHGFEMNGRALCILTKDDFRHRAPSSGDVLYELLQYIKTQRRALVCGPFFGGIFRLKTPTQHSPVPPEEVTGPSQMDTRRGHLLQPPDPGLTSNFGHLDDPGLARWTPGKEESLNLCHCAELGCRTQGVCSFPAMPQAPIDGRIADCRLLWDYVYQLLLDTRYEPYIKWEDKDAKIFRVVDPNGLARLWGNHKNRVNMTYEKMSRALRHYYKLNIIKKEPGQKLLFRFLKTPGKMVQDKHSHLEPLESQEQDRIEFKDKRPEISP
Particulars: protein: recombinant; tags: N-terminal GST; dsDNA, one strand shown. The essentials: as §1

A further assay addresses T11, ELF5 (Homo sapiens, UniProt Q9UKW6-2 1-255).
T11 sequence: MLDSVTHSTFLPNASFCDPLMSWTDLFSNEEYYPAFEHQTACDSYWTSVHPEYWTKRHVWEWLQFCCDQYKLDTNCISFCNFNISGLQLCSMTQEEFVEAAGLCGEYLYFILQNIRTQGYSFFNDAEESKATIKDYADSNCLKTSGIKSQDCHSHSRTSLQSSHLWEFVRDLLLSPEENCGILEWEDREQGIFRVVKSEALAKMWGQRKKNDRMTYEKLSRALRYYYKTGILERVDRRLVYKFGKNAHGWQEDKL
Particulars: protein: recombinant; tags: N-terminal GST; dsDNA, one strand shown. The essentials:
as §1

The target in another assay is T12, ETV3 (Homo sapiens, UniProt P41162-2 1-143).
T12 sequence: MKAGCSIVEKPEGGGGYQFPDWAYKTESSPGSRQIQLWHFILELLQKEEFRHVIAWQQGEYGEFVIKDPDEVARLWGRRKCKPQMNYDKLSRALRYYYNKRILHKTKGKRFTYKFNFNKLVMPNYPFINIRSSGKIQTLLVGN
To be noted: protein: recombinant; tags: N-terminal GST; dsDNA, one strand shown. An outline of the steps: as §1

The target in the next assay is ETV6 (Homo sapiens, UniProt P41212 1-452). To be noted: protein: recombinant; tags: N-terminal GST; dsDNA, one strand shown. An outline of the steps:
as §1

ETV6, sequence (P41212 whole entry): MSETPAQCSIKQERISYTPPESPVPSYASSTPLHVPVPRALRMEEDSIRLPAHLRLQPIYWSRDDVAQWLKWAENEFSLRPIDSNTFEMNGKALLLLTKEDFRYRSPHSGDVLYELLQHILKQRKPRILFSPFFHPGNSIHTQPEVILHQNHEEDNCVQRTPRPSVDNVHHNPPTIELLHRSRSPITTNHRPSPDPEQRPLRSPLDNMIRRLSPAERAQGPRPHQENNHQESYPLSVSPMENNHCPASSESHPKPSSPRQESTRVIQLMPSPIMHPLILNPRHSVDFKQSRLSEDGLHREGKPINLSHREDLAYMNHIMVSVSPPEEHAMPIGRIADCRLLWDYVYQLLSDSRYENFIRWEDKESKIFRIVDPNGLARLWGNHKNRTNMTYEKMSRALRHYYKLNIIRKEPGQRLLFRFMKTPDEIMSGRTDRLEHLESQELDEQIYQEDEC
HSF1, sequence (Q00613 whole entry): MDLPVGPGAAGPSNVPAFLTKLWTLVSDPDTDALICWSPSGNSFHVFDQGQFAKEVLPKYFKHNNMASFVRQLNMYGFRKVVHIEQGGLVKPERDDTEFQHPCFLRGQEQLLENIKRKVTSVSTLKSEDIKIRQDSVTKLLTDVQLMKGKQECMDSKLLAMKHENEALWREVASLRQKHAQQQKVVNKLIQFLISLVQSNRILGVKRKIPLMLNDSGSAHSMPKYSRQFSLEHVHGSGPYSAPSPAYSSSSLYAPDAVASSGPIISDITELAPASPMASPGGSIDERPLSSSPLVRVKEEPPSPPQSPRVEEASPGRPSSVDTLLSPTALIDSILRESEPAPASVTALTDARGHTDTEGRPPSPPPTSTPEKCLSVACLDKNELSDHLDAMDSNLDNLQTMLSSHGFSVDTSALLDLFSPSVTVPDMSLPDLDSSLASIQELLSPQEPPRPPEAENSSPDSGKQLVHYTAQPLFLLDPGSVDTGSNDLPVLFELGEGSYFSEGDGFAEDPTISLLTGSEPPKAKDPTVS
CRX, sequence (O43186 whole entry): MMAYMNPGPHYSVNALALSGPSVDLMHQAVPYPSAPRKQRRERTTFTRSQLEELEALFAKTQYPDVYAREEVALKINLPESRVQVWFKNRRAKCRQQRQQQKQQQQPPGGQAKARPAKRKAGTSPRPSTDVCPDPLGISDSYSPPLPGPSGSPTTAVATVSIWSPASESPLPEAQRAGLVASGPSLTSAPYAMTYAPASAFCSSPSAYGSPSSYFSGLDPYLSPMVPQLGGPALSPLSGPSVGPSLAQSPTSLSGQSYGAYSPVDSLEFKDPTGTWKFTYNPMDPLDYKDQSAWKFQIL
ETV1, sequence (P50549 whole entry): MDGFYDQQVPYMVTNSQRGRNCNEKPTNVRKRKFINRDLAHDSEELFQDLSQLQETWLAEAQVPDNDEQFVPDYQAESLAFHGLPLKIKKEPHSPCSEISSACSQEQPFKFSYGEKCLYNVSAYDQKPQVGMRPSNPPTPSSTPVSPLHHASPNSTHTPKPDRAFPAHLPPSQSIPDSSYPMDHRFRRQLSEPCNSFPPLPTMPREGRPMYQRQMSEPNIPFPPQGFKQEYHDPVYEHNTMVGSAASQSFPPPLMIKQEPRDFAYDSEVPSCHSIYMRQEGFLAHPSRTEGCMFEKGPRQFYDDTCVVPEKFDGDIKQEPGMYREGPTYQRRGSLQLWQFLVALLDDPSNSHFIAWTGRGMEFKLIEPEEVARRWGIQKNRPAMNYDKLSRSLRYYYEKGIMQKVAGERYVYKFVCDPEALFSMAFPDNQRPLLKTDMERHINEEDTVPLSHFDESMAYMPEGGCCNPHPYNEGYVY
ETV5, sequence (P41161 whole entry): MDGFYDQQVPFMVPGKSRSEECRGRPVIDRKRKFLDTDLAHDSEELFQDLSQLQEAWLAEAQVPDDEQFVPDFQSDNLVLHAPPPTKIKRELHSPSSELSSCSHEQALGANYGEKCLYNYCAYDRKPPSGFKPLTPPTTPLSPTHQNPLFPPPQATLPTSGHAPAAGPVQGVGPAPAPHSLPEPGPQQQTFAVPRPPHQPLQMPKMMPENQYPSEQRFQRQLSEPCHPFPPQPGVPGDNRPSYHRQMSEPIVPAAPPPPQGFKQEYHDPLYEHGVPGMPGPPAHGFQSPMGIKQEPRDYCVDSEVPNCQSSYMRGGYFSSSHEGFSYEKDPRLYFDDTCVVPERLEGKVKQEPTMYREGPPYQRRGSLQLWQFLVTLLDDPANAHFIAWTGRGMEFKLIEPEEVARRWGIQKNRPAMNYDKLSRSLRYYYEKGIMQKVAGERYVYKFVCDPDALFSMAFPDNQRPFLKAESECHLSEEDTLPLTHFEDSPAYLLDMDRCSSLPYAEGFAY
ELF4, sequence (Q99607 whole entry): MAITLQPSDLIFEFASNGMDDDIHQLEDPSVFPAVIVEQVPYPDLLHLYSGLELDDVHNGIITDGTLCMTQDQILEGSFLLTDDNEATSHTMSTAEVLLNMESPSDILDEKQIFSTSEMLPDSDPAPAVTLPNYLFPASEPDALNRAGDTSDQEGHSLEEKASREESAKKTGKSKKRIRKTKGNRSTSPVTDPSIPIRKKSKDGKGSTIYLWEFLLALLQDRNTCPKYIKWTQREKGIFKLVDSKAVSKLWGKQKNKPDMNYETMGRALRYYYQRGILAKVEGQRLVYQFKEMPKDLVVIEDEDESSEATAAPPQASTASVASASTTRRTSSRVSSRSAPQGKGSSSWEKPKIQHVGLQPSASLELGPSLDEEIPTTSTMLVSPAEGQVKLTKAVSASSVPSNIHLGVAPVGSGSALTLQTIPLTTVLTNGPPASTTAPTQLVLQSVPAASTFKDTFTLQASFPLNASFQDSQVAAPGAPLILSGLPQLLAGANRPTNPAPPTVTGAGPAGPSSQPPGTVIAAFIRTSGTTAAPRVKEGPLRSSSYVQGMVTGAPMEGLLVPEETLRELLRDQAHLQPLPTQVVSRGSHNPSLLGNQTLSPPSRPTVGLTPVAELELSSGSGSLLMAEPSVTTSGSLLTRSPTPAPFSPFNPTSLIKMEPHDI

In the case of AACGAT, the binding signal with FEV is 1.15 fold enrichment (6-mer frequency, TF over GST control); with ETV5 it was 1.22 fold enrichment (6-mer frequency, TF over GST control); with HSF1, 1.32 fold enrichment (6-mer frequency, TF over GST control); with SPIC it was 1.19 fold enrichment (6-mer frequency, TF over GST control); in the assay with ELF4, 1.17 fold enrichment (6-mer frequency, TF over GST control); with ELK4 it was 1.15 fold enrichment (6-mer frequency, TF over GST control). For the same sequence, the binding signal is 1.35 fold enrichment (6-mer frequency, TF over GST control) with ETV2; 1.08 fold enrichment (6-mer frequency, TF over GST control) with ELF3; 1.38 fold enrichment (6-mer frequency, TF over GST control) with CRX; 1.19 fold enrichment (6-mer frequency, TF over GST control) in the assay with ETV1; 1.29 fold enrichment (6-mer frequency, TF over GST control) with ERF; 1.19 fold enrichment (6-mer frequency, TF over GST control) in the assay with ETV3L. Moreover, the binding signal in the assay with ETS2 was 1.22 fold enrichment (6-mer frequency, TF over GST control); with SPDEF, 1.14 fold enrichment (6-mer frequency, TF over GST control); in the assay with ETV7, 1.17 fold enrichment (6-mer frequency, TF over GST control); in the assay with ELF5, 1.19 fold enrichment (6-mer frequency, TF over GST control); in the assay with ETV3, 1.24 fold enrichment (6-mer frequency, TF over GST control); with ETV6, 1.25 fold enrichment (6-mer frequency, TF over GST control).

The values are drawn from paper PMC7862700, “An all-to-all approach to the identification of sequence-specific readers for epigenetic DNA modifications on cytosine”.
